# Rows were chosen to be rich in hits. Some 1.1% of all compounds tested hit in one or more screens of this group.
# GalR3 antag: antagonists of human GalR3; inhibition, % at 3 µM; O60755; AID 651719; hit rate 0.44% among 360,000; HEK293 GalR3-CNG cAMP membrane potential fluorescence; galR3 body fused to GalR1 C-terminus;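 active means inhibition above the screen-wide average plus 3 SD, cut at about 13% in these data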;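 further: forskolin and galanin both at EC90 stimulate the cells; cAMP rise reported by CNG channel membrane potential dye signal; 0% = forskolin plus galanin with DMSO and 100% = forskolin alone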
# NR5A2 inv ag: suppresses constitutive activity of human LRH-1 | inhibition, % at 3.6 µM | HEK293T StAR-luciferase reporter, LRH-1 transfected, 24 h | hit rate 0.13% among 360,000 | O00482;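 active means inhibition above the mean inhibition of all tested compounds plus 3 SD, cut at about 73% in these data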;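 further: 0% = DMSO wells and 100% = reporter-only cells lacking LRH-1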
# SRC2 inh: human SRC2 (NCOA2) inhibition; hit rate 0.17% among 370,000; inhibition, % at 9 µM; HEK293 GAL4-SRC2 luciferase reporter, luminescence;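 active means inhibition above the mean inhibition of all tested compounds plus 3 SD, set per campaign, cut at about 52% in these data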;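 further: 0% = DMSO treated cells and 100% = cells given Gossypol at 36 µM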
# NCOA3 inh: inhibits human SRC3 coactivator; Q9Y6Q9; HEK293 GAL4-SRC3 luciferase reporter, luminescence; inhibition, % at 3.6 µM; hit rate 0.17% among 360,000; AID 588352;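 active means inhibition above a per-campaign cutoff, the mean of all compounds plus 3 SD, cut at about 60% in these data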;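 further: 0% = DMSO-treated cells and 100% = gossypol-treated cells at 36 µM; higher means less SRC3-driven luciferase light from the GAL4 reporter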
# SRC1 inh: human NCOA1 inhibition; Q15788; inhibition, % at 3.6 µM; hit rate 0.12% among 360,000; AID 588354; HEK293 GAL4-SRC1 luciferase reporter, luminescence;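 active means inhibition above the campaign mean plus 3 SD, with each screening campaign given its own cutoff, cut at about 60% in these data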;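 further: 0% = DMSO treated cells and 100% = gossypol at 36 µM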
# COUP-TFII inh: inhibitors of human COUP-TFII (NR2F2); HEK293T NGFI-A luciferase reporter, luminescence; inhibition, % at 8.6 µM; hit rate 0.7% among 370,000;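 active means inhibition above a per-plate cutoff, mean inhibition of test wells between control levels plus 3 SD, cut at about 38% in these data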;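 further: cells cotransfected with COUP-TFII expression vector driving the NGFI-A reporter; 0% = median of COUP-TF2 test wells and 100% = reporter-only cells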
# GalR3 conf: confirmation of human galanin receptor 3 antagonists; shares compounds with GalR3 antag; HEK293 GalR3 CNG cAMP biosensor, membrane potential fluorescence; galR3 fused to GalR1 carboxy tail; challenged with forskolin and galanin at EC90; inhibition, % at 3 µM; hit rate 59% among 1,600; AID 652245;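 active means inhibition above the primary screen's cutoff, the mean inhibition of all screened compounds plus 3 SD, cut at about 13% in these data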;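 further: 0% = forskolin plus galanin and 100% = forskolin alone with DMSO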
# HEK-CNG parental: acts as nonspecific agonist in parental HEK-CNG cells; hit rate 10% among 1,600; shares compounds with GalR3 antag; HEK293-CNG parental cells, cAMP membrane potential fluorescence; normalised: DMSO wells 0%, forskolin wells 100%; activation, % at 3 µM; in the data active means activation above about 1.3%
# An asterisk follows results filed as active; . = no result given.
SMILES,GalR3 antag,NR5A2 inv ag,SRC2 inh,NCOA3 inh,SRC1 inh,COUP-TFII inh,GalR3 conf,HEK-CNG parental
CCCCCCCCCC(=O)N/N=C(\C)c1cccnc1,14*,1,-24,-5,2,-8,0,0
COc1cc(C(=O)NC2CCN(C)CC2)ccc1Nc1ncc2c(n1)N(C1CCCCC1)CCC(=O)N2C,19*,42,-171,-7,-41,-111,13*,0
COc1ccc(C2=NS(=O)(=O)N(C)C(C(=O)NC(C)c3ccccc3)=C2)cc1OC (stereo not drawn),6,35,-1,-4,-14,-3,.,.
COc1cc2ccccc2c2c1CCCC2=O,.,-22,-18,17,5,-28,-6,1
COc1cc2c(cc1OC)C(c1ccc3c(c1)OCO3)C1=C(CC(C)(C)CC1=O)N2 (stereo not drawn),13*,9,-18,-8,-15,0,29*,1
O=C(NCCN1C(=O)S/C(=C\c2ccc(OC(F)F)cc2)C1=O)c1cnccn1,15*,42,22,16,-2,-9,6,1
Cc1cc(NCCO)nc(-n2nc(C)cc2C)n1,13*,-10,-6,-39,3,7,0,0
CCOC(=O)N1CCN(C(=O)C[C@@H]2C(=O)N3CCCC4=C3[C@@]2(C(=O)OC)CCCC4)CC1,.,.,2,.,.,13,.,.
O=C(CSc1nnc(Cc2cccs2)n1-c1ccccc1)NC1CCCCC1,-2,23,4,17,-2,29,.,.
COCCNc1nc(NCc2ccccc2OC)c2sccc2n1,-7,22,10,-1,-2,27,.,.
CC(Oc1ccc(Cl)cc1)/C(N)=N/O (stereo not drawn),16*,21,0,17,3,-6,5,0
COc1ccc(NC(=O)C(=S)N2CCCC2)cc1,16*,-19,-8,-14,-22,-33,1,0
O=C1[C@H](Cc2ccccc2)NCCCC[C@@H](c2ccc(Cl)cc2)N1Cc1ccccc1,.,6,18,-3,-3,4,1,2.3*
CCOc1ccc(C2C=C(c3ccc(F)cc3)Nc3ncnn32)cc1 (stereo not drawn),1,-63,-52,-64,-43,-31,.,.
CCOC(=O)c1[nH]c2ccc(OC)cc2c1NS(=O)(=O)c1ccc(Cl)s1,103*,-5,-29,0,5,-16,92*,0
COc1ccc(Cl)cc1NC(=O)Nc1ccccc1C(N)=O,4,20,3,31,31,-11,.,.
O=C1COc2ccc(C(=O)COC(=O)c3cc(S(=O)(=O)N4CCOCC4)ccc3F)cc2N1,55*,3,16,0,-21,0,34*,0
O=C(CCN1C(=O)S/C(=C\c2ccc(Cl)cc2)C1=O)Nc1ccc(C(=O)O)cc1,-2,-6,-8,10,-23,-3,.,.
COCC(=O)Nc1ncc(S(=O)(=O)c2ccc([N+](=O)[O-])cc2)s1,4,-2,4,-5,-15,0,.,.
CCCCNC(=O)C1CCCN(S(=O)(=O)CC)C1 (stereo not drawn),14*,2,14,2,10,2,0,0
CN(C)Cc1c(C(=O)N/N=C/c2ccc(-c3ccccc3)cc2)nnn1-c1nonc1N,1,-3,-38,-30,7,1,.,.
COC(=O)C1=C(C)N(Cc2ccccc2C(F)(F)F)C(=NCc2cc(OC)c(OC)c(OC)c2)NC1c1ccccc1C(F)(F)F (stereo not drawn),-8,.,-5,.,.,4,.,.
CCc1ccc(OCC(=O)Nc2ccncc2)c(Br)c1,-12,-42,-16,-63,-77,4,.,.
COc1ccc(NC(=O)c2cccc(S(=O)(=O)N3CCN(c4ccccc4)CC3)c2)c(OC)c1,0,-3,-2,-9,-2,14,.,.
Cc1ccc(C(=O)Nc2ccncc2)cc1S(=O)(=O)N1CCOCC1,-2,11,-23,5,-5,1,.,.
SMILES,GalR3 antag,NR5A2 inv ag,SRC2 inh,NCOA3 inh,SRC1 inh,COUP-TFII inh,GalR3 conf,HEK-CNG parental
Cc1cccc(-n2c(SCC(=O)N3CC(=O)Nc4ccccc43)nc3ccccc3c2=O)c1,15*,18,11,-20,-8,-7,3,1
CC(C)(C)c1ccc(C(=O)/C=C2\NC(=O)CS2)cc1,0,-185,-59,-92,-112,-52,.,.
O=C1N=c2ccccc2=C1c1sc(=S)n(-c2ccc(O)cc2)c1O,13*,8,-18,19,-59,-8,7,-2
CCCCC[C@@H](/C=C/C1C(=O)C=C[C@H]1C/C=C\CCCC(=O)OC)OC(C)=O (stereo partly drawn),59*,19,13,-21,4,-2,90*,0
COc1ccc(CCn2c(=O)[nH]c3cc(C(=O)N4CCN(c5ccccc5)CC4)ccc3c2=O)cc1OC,-4,11,13,9,12,13,.,.
NC(=O)c1ccccc1NC(=O)COC(=O)C1(c2ccccc2)CC1,-4,10,-23,-2,2,8,.,.
COc1cccc(C2C3=C(CC(C)(C)CC3=O)Nc3cc(OC)c(OC)cc32)c1 (stereo not drawn),15*,12,-22,-17,10,-18,23*,0
Cc1cc(C)nc(OC(C(=O)O)C(OCc2ccccc2)(c2ccccc2)c2ccccc2)n1 (stereo not drawn),-3,-2,-6,5,7,-9,.,.
COc1ccc(NC(=O)CN(c2ccccc2)S(=O)(=O)c2ccccc2)c(OC)c1,-7,2,7,1,-9,19,.,.
O=C(Nc1ccc(Oc2cccc(C(F)(F)F)c2)nc1)c1ccco1,0,8,20,21,-13,2,.,.
O=C(CSC1=Nc2ccccc2C2CC=NN12)Nc1ccc2c(c1)OCO2 (stereo not drawn),20*,3,11,0,-11,-3,10,0
O=C(Nc1ccccc1C1CC1)c1cccs1,78*,-41,2,-8,10,6,-9,0
COc1ccccc1CC(=O)Nc1nc(-c2ccc(F)c(F)c2)cs1,-9,-20,3,-4,-4,0,.,.
O=C(COc1ccc(S(=O)(=O)N2CCOCC2)cc1Cl)NCc1ccccn1,-9,10,9,5,-3,-9,.,.
COc1ccc(-c2cc(CNC(=O)CN3CCN(C)CC3)on2)cc1,13*,-5,-5,-6,-2,8,-5,0

# From PubChem BioAssay
